Rows were chosen to be rich in hits. Some 6.5% of all compounds tested hit in one or more screens of this group.
Spn DPM-DC inh: S. pneumoniae DPM-DC inhibition | purified DPM-DC, PK/LDH coupled NADH fluorescence | calls only at 10 µM | hit rate 0.49% among 65,000;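 active = the 320 compounds with the highest percent inhibition in the single-dose primary screen, excluding strongly autofluorescent ones, cut at about 32% in these data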;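 note: kinetic rate of NADH fluorescence loss reporting ADP formed by the decarboxylase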
Fluor 339 460: intrinsic fluorescence of library compounds, ex339/em460 – biochemical, MLSMR library, data from DPM-DC assay, artefact control, profiling panel | compound autofluorescence, ex339/em460 nm, NADH buffer; stronger effect = higher value; 1 = no-compound wells, NADH background | fluorescence fold increase at 10 µM | hit rate 5.5% among 65,000;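 active = at 10 µM, mean starting fluorescence two-fold or more over control wells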;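 note: signal is the first read of a kinetic run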
A340 absorber: compounds absorbing at 340 nm; compound absorbance at 340 nm, fold over control; fold change at 10 µM; 65,000 tested, under 10 active; AID 708;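 active = at 10 µM dose, initial 340 nm absorbance at least 2 fold that of control wells; inactive = change under 2 fold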;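 note: initial absorbance extrapolated from kinetic A340 decline of NADH oxidation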
NADH enzymes: blocks coupling enzymes of NAD/NADH assays | coupled PK/LDH NADH assays, four targets | IC50, µM (top dose mostly 10 µM), without a hit: top-dose inhibition | hit rate 0.02% among 65,000 | AID 774;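 active = single-dose screening hits from any of four coupled enzyme assays that gave an IC50 when retested across doses; inconclusive = no clear call, values can overlap the other calls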;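 note: the DPM-DC format reads NADH fluorescence rather than 340 nm absorbance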
Spn PMK inh: S. pneumoniae PMK inhibition. purified PMK, PK/LDH-coupled NADH absorbance 340 nm. inhibition, % at 10 µM. hit rate 0.49% among 65,000. AID 539;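 active = top-ranked compounds by inhibition in the single 10 µM screen, taking a fixed number of the strongest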;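 note: 0% = full reaction with DMSO carrier and 100% = background rate without enzyme reaction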
MK inhibit: blocks S. pneumoniae mevalonate kinase; purified MK, PK/LDH-coupled NADH absorbance 340 nm; inhibition, % at 10 µM; hit rate 0.48% among 65,000; AID 555;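 active = ranked among the strongest by inhibition in the single 10 µM screen, a fixed top-ranked set picked for dose follow-up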
* marks the source's active call; other numbers are inactive results.

Screening CCN(c1ccccc1)c1cc(C)nc2nc(C)nn12 returned Spn DPM-DC inh inactive, Fluor 339 460 1, A340 absorber 1.1, NADH enzymes 7%, Spn PMK inh 15 and MK inhibit 5.
CCC1CC2(C)NC(=O)c3c(sc4c3CC(C)(C)OC4)N2C1=O (stereo unspecified) was read as Fluor 339 460 2.3*, A340 absorber 1, NADH enzymes 4%, Spn PMK inh 3 and MK inhibit 5.
Screening CCCC1Cc2nc(N3CCCCC3)c(C#N)cc2CO1 (stereo unspecified) returned Fluor 339 460 3.6*, A340 absorber 1, NADH enzymes 10%, Spn PMK inh 10 and MK inhibit 9.
Screening COc1ccc2[nH]c(=O)c(CN(Cc3ccccc3)Cc3nnnn3CC3CCCO3)cc2c1 (stereo unspecified) returned Spn DPM-DC inh inactive, Fluor 339 460 2.3*, A340 absorber 1.1, NADH enzymes 13%, Spn PMK inh 10 and MK inhibit 12.
CCOc1ccc(-n2c(=O)c3c(C)c(C)sc3n(CC(=O)NCc3ccco3)c2=O)cc1 was read as Spn DPM-DC inh inactive, Fluor 339 460 1.1, A340 absorber 1, NADH enzymes 7%, Spn PMK inh 16 and MK inhibit 6.
For CC1CC(C)CN(c2oc(-c3ccco3)nc2C#N)C1 (stereo unspecified) the results were Fluor 339 460 2.2*, A340 absorber 1.1, NADH enzymes 16%, Spn PMK inh 9 and MK inhibit 22.
c1ccc2c(c1)[nH]c1c(N3CCN(C4CCCCC4)CC3)ncnc12 was read as Fluor 339 460 2.3*, A340 absorber 1.1, NADH enzymes 5%, Spn PMK inh 0 and MK inhibit 9.
For CCC(CC)NC(=O)c1n[nH]c(=O)c2ccccc12 the results were Spn DPM-DC inh inactive, Fluor 339 460 1, A340 absorber 1, NADH enzymes 0%, Spn PMK inh 0 and MK inhibit 0.
For CN(C)c1nc2sc3c(c2c(=O)n1C)CC(C)(C)OC3 the results were Spn DPM-DC inh inactive, Fluor 339 460 1.1, A340 absorber 1.1, NADH enzymes 7%, Spn PMK inh 10 and MK inhibit 10.
COC(=O)C1=CN(C2CC2)C=C(C(=O)OC)C1c1ccccc1OC was read as Fluor 339 460 3.8*, A340 absorber 1, NADH enzymes 6%, Spn PMK inh 8 and MK inhibit 4.
For C=CCn1cnc2c(c1=O)c1nc3ccccc3nc1n2-c1ccc(Cl)cc1 the results were Spn DPM-DC inh inactive, Fluor 339 460 1.2, A340 absorber 1, NADH enzymes 5%, Spn PMK inh 3 and MK inhibit 11.
For COc1ccc(C(=O)Nc2cccc3c2C(=O)NC3=O)cc1S(=O)(=O)N1CCOCC1 the results were Spn DPM-DC inh inactive, Fluor 339 460 1.5, A340 absorber 1.1, NADH enzymes 14%, Spn PMK inh 25* and MK inhibit 4.
Screening Cc1cccc(OCCCc2c(C)n[nH]c2C)c1 returned Spn DPM-DC inh inactive, Fluor 339 460 1.1, A340 absorber 1, NADH enzymes 4%, Spn PMK inh 26* and MK inhibit 11.
CC(C)(C)N1C(=O)Cc2c1nc(N)c1c(N)nc(N3CCCCC3CO)c(C#N)c21 (stereo unspecified) was read as Fluor 339 460 4.8*, A340 absorber 1, NADH enzymes 8%, Spn PMK inh 15 and MK inhibit 0.
Screening COc1ccccc1OCc1nnc(SCC(=O)N2CCCCC2)n1-c1ccccc1 returned Spn DPM-DC inh inactive, Fluor 339 460 0.97, A340 absorber 1, NADH enzymes 7%, Spn PMK inh 7 and MK inhibit 0.
For CCC(C)NC(=O)CSC1=Nc2ccccc2C2=NC(CC(=O)NCc3ccccc3)C(=O)N12 (stereo unspecified) the results were Spn DPM-DC inh inactive, Fluor 339 460 2.1*, A340 absorber 1, NADH enzymes 6%, Spn PMK inh 14 and MK inhibit 11.
Screening COc1ccccc1-c1nnc(NC(=O)c2ccc(S(=O)(=O)N(C)C)cc2)o1 returned Spn DPM-DC inh inactive, Fluor 339 460 1, A340 absorber 1.1, NADH enzymes 10%, Spn PMK inh 14 and MK inhibit 8.
For CCCCNC(=O)c1cn(C)c2ccc(S(=O)(=O)N3CCOCC3)cc2c1=O the results were Spn DPM-DC inh inactive, Fluor 339 460 1.2, A340 absorber 1.1, NADH enzymes 5%, Spn PMK inh 7 and MK inhibit 7.
`Cc1noc(C)c1COC(=O)c1ccc(S(=O)(=O)NCc2ccco2)cc1` gave Spn DPM-DC inh inactive, Fluor 339 460 1.1, A340 absorber 1, NADH enzymes 3%, Spn PMK inh 7 and MK inhibit 2.
For CCN(CC)C(=O)Oc1ccc2c(=O)c(-c3ccc(OC)cc3)c(C)oc2c1 the results were Spn DPM-DC inh inactive, Fluor 339 460 1.2, A340 absorber 1, NADH enzymes 6%, Spn PMK inh 11 and MK inhibit 7.
For CCOC(=O)c1[nH]c2ccc(OCC)cc2c1NC(=O)CN1CCN(c2ccccn2)CC1 the results were Fluor 339 460 3.9*, A340 absorber 1.1, NADH enzymes 8%, Spn PMK inh 15 and MK inhibit 1.
N=c1c(C(=O)NCC2CCCO2)cc2c(=O)n3ccccc3nc2n1Cc1cccnc1 (stereo unspecified) was read as Fluor 339 460 3.7*, A340 absorber 0.98, NADH enzymes 3%, Spn PMK inh 5 and MK inhibit 0.
`CC(=O)N1CCN(CCN=CC2=C(O)CC(c3cccs3)CC2=O)CC1` (stereo unspecified) gave Spn DPM-DC inh inactive, Fluor 339 460 1.1, A340 absorber 1, NADH enzymes 5%, Spn PMK inh 8 and MK inhibit 5.
Screening COc1ccc(-c2nnc(SCc3nnc(-c4ccc(Cl)cc4)o3)n2-c2ccccc2)cc1 returned Spn DPM-DC inh inactive, Fluor 339 460 1, A340 absorber 1, NADH enzymes 3%, Spn PMK inh 8 and MK inhibit 8.
Cc1ccc(-n2c(SCC(=O)NCc3ccco3)nnc2-c2cccnc2)c(C)c1 was read as Spn DPM-DC inh active, Fluor 339 460 1.3, A340 absorber 1, NADH enzymes 17%, Spn PMK inh 11 and MK inhibit 5.
Screening Cc1ccc(-c2cc(C(=O)N3CCOCC3)c3ccccc3n2)cc1 returned Fluor 339 460 2.1*, A340 absorber 1.1, NADH enzymes 1%, Spn PMK inh 1 and MK inhibit 0.
For COc1ccc(C2C3=C(CCCC3=O)Nc3nc4ccccc4n32)cc1OC (stereo unspecified) the results were Fluor 339 460 3*, A340 absorber 1.2, NADH enzymes 8%, Spn PMK inh 6 and MK inhibit 10.
Screening CSc1nnc2c3c4c(sc3nc(-n3nc(C)cc3C)n12)COC(C)(C)C4 returned Spn DPM-DC inh inactive, Fluor 339 460 3*, A340 absorber 1.1, NADH enzymes 2%, Spn PMK inh 0 and MK inhibit 3.
`FC(F)C(F)(F)C(F)(F)C(F)(F)c1cc(-c2ccccc2)n[nH]1` gave Spn DPM-DC inh inactive, Fluor 339 460 1, A340 absorber 1, NADH enzymes 1%, Spn PMK inh 0 and MK inhibit 2.
